Screens as filed in PubChem BioAssay.
CRE-bla Fsk = alters forskolin-stimulated CRE reporter signaling in CHO cells. CHO CRE-bla reporter (cAMP response element driving beta-lactamase), forskolin EC10, beta-lactamase ratio. Potency, µM (titrated, usually from 38.2 µM), for the others: at the highest dose activity change, negative = inhibition, hits mostly activators. 71,000 tested, 2.5% active; active = well fitted activation curve with a large enough effect in the signal ratio, with a control signal flat, not every such curve was filed as active; inconclusive = small, poorly fitted or top-dose-only effect, or effect the other way, or a change in a side signal; the % refers to the signal ratio; note: % of control where 0% means no effect
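qHTS titration format; CRE-bla CHO reporter; stimulus EC10 NKH 477, a water-soluble forskolin. Read: CCF4 460/530 nm ratio. Potency expressed as AC50 for activators or inhibitors.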
Tau filament bind = tau filament binding; P10636; recombinant tau filaments, thioflavin S fluorescence, 15 h; filaments grown with octadecylsulfate alongside compound; Potency, µM (series often up to 57.1 µM), without a hit: at the highest dose activity change, negative = inhibition; 71,000 tested, 2% active; AID 596;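 note: % is set by controls: 0 for no effect and ±100 for the full control effect; actives lower thioflavin S fluorescence by blocking filaments or displacing dye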
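Tau 2 uM in ThS buffer dispensed; compound added; 60 uM ODS added (finals 1 uM tau, 30 uM ODS); 15 h 37 C; fluor ex450/em510.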
ERK AVP block = inhibitors of vasopressin-stimulated ERK signaling pathway | 72,000 tested, 0.99% active | HEK293-V1b, vasopressin-stimulated pERK AlphaScreen | Potency, µM (series often up to 57.5 µM), for inactives: at the highest dose activity, negative = inhibition, actives largely listed as inhibitors; note: % is set by controls: 0 for no effect and ±100 for the full control effect; nearly all actives have a fitted effect of over 55% in size
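HEK293 cells stably expressing V1b receptor, preincubated 30 min at 37 °C with compound, then stimulated 5 min with 25 nM vasopressin. Phospho-ERK by AlphaScreen SureFire after 5 h RT; normalized to DMSO and vasopressin; AC50 by Hill fit.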
HEK293 cAMP ctrl = counter-screen for TSHR agonists: cAMP increase in parental HEK293 | 73,000 tested, 2.5% active | Potency, µM (series often up to 57.1 µM), for the others: at the top dose activation, hits mostly activators | AID 938 | parental HEK293 CNG cAMP sensor, membrane potential fluorescence; note: % of control where 0% means no effect; nearly all actives have a fitted effect of over 55% in size
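Parental HEK 293 cells stably expressing a cAMP-gated CNG channel were loaded with membrane potential dye containing 100 uM RO 20-1724 for 60 min. Compound added for 30 min; depolarization read as fluorescence intensity at 590 nm.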
TSHR ag = TSH receptor (human) agonism; AID 926; 73,000 tested, 0.48% active; Potency, µM (titrated, usually from 57.1 µM), for the others: top-dose activation, actives largely listed as activators; HEK293-CNG-TSHR cells (CNG channel as cAMP sensor), membrane potential dye, cAMP; active = well fitted activation curve with a large enough effect in the main read-out, with a control signal flat, not every such curve was filed as active; inconclusive = small, poorly fitted or top-dose-only effect, or a change in a side signal; inactive = no such curve, though single readings can be large or run the other way; % of control where 0% means no effect;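 note: the control signal comes from parental cells without the receptor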
Target sequence (P16473 whole entry, looked up): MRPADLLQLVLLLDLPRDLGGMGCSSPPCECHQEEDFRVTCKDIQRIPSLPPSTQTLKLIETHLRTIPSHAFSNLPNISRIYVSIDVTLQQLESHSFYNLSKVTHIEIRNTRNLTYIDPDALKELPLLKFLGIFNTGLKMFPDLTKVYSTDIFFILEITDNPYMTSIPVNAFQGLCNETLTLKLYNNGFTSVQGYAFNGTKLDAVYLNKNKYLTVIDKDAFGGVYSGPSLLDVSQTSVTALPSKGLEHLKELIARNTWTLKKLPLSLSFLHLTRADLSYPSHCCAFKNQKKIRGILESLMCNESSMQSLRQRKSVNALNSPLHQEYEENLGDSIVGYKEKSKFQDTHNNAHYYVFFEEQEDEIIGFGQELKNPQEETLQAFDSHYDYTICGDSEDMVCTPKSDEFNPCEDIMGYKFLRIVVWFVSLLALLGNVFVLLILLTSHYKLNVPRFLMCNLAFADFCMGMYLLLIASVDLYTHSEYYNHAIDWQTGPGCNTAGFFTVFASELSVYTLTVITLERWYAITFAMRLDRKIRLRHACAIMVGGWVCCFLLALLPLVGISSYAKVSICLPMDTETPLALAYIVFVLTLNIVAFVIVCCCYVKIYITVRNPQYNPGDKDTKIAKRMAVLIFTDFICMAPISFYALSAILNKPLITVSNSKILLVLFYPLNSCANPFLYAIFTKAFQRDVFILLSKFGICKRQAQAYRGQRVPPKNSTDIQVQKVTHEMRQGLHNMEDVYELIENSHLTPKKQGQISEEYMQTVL
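HEK 293 cells stably expressing TSHR and a cAMP-gated CNG channel; parental CNG-only cells as counterscreen. Cells preloaded 60 min with membrane potential dye plus 100 uM RO 20-1724, then compound 30 min; fluorescence read at 590 nm.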
Starred values were filed as active, the others as inactive; i = inactive; ? = inconclusive; . = no result shown; [ ] = dose if it differs, or a comment. In the library only some 7.6% were active in any assay of this set; here they are far more common. Unless noted, calls come from the whole dose curve; as a rule, active = well fitted curve in the direction sought with a large enough effect; inconclusive = small, poorly fitted or top-dose-only effect, or another doubt; inactive = no such curve, though single readings can be large; an effect the other way counts as inactive or inconclusive. Potency is the fitted concentration of half-maximal effect.

SMILES | CRE-bla Fsk | Tau filament bind | ERK AVP block | HEK293 cAMP ctrl | TSHR ag
CCOC(=O)C1CCCN(c2ncnc3c2oc2ccccc23)C1 (stereo not given) | 25% | 22% | 25µM* | ? | ?
Cc1c(N=C/C=C2\N(C)c3ccccc3C2(C)C)c(=O)n(-c2ccccc2)n1C | -4% | 1µM* | -36% | -1% | 7%
COC(=O)c1ccc(C(/C=C/[C@@H](C)C(=O)N[C@H](C)CO)NC(=O)OCc2ccccc2)cc1 (stereo not given in full) | -6% | -12% | 19% | 3% | 12%
c1ccc(-c2nc3nonc3nc2-c2ccccc2)cc1 | ? | ? | 13µM* | -14% | -8%[11.4 µM]
O=C1NC(c2ccco2)Nc2sc3c(c21)CCN(Cc1ccccc1)C3 (stereo not given) | 3.2µM* | i | -8% | -1% | -1%
CCOc1ccc2[nH]c(=O)c(=O)[nH]c2c1 | -1% | 10µM* | -13% | -5% | -14%
C/C(CCC(=O)OC[C@@H]1O[C@H](C#Cc2ccccc2)C=C[C@@H]1Oc1ccc(C)cc1)=N/O[C@@H](C)CN1CCCCc2nc(C)c(C)cc21 | . | . | 3%[11.5 µM] | 28%[11.4 µM] | 18%[11.4 µM]
COc1cccc(-c2nccc(NCc3ccc(OC)cc3OC)n2)c1 | 15% | -7% | -7% | ? | ?
Cc1ccc2c(c1)c1ncnc(N3CCOCC3)c1n2C | ? | 4% | -16% | 16% | 18%
O=C(O)c1ccc([N+]2=Cn3c(nc4ccccc43)C2)cc1 | -4%[7.6 µM] | 5%[11.4 µM] | -5%[11.5 µM] | 8%[11.4 µM] | 7%[11.4 µM]
Cc1ccc(-c2cc(C(=O)NCCCn3ccnc3)c3cc(Br)ccc3n2)o1 | 11% | 16µM* | ? | 6% | 7%
CCC(=O)Nc1cc(OC)c(NC(=O)c2ccccc2)cc1OC | 8% | 13µM* | ? | -1% | 2%
CCCCNc1cc(C)oc(=O)c1C(C)=O | ? | -9% | -28% | -1% | -3%
O=C(c1c(F)cccc1F)N1CCN(c2ccccc2F)CC1 | ? | 6% | 19% | 16% | 9%
COc1ccc(-n2c(=O)c(-c3ccc(Cl)cc3)nc3cnc(N4CCNCC4)nc32)cc1 | ? | 4µM* | -20% | -11% | -5%
CCc1nc(N)c(C#N)c(-c2ccc(O)c(OC)c2)c1C | 10µM* | -7% | ? | ? | ?
Clc1ccc(-c2ccc(-c3nn4c(-c5ccco5)nnc4s3)o2)cc1 | ? | 25µM* | -23% | ? | ?
COCCn1nnnc1C(c1ccc(Cl)cc1)N1CCSCC1 (stereo not given) | 0% | -4% | -9% | 16µM* | ?
CCCCCCCCCCCCCCCCCC(=O)O[C@H](CC(=O)O)C[N+](C)(C)C | ? | 22% | ? | ? | ?
CC[C@H](C)C(=O)O[C@@H]1CCC=C2C=C[C@H](C)[C@@H](CC[C@H]3C[C@@H](O)CC(=O)O3)[C@H]21 | 3% | 11% | . | 11% | 37%
C=CCOC(=O)C(C#N)c1nc2ccccc2nc1N1CCN(Cc2ccccc2)CC1 (stereo not given) | ? | 1.6µM* | ? | -64% | ?
CC1=C(C(=O)OCc2ccccc2)C(c2ccccc2)NC(=O)N1CCCCCC(=O)O (stereo not given) | ? | -3% | -12% | 28% | .
COc1cc2cc(C(=O)Nc3ccccc3)c(N)nc2cc1OC | 3.2µM* | ? | -18% | 10% | .
COC(=O)c1ccc(C(NC(=O)OCc2ccccc2)/C(F)=C/[C@@H](C)C(=O)N(C)Cc2cccnc2)cc1 (stereo not given in full) | -5% | 19% | -15% | 26% | .
Cc1ccc2nc(NCc3ccco3)c(C=NCc3ccco3)c(=O)n2c1 | 10µM* | -8% | -14% | 9% | 8%
SMILES | CRE-bla Fsk | Tau filament bind | ERK AVP block | HEK293 cAMP ctrl | TSHR ag
Cc1ccc(Cl)cc1N1CCN(Cc2nnnn2C2CCCCC2)CC1 | 10% | 2% | -18% | 13µM* | ?
CCC(=O)N1CCc2cc(OC)c(OC)cc2C1COc1ccc(C(=O)OC)cc1 (stereo not given) | 4µM* | 12% | ? | ? | ?
O=c1[nH]c(=S)[nH]c(-c2ccccc2)c1Cc1c(O)ccc2ccccc12 | -9%[7.6 µM] | 8%[11.4 µM] | -3%[11.5 µM] | 2.5µM* | ?
Cc1ccccc1N=C(N)Nc1ccccc1C | -24% | ? | -18% | 16µM* | ?
COCC(=O)Nc1c(I)c(C(=O)NC[C@@H](O)CO)c(I)c(C(=O)N(C)C[C@@H](O)CO)c1I | -3%[17.1 µM] | -9%[25.6 µM] | 7%[25.7 µM] | 10%[25.6 µM] | -3%[25.6 µM]
CC(C)CN1CC2(CCN(C(=O)c3ccco3)CC2)C1 | 12% | -5% | 3% | 20µM* | ?
Oc1ccc2ccccc2c1Cc1c(O)ccc2ccccc12 | -3%[7.6 µM] | -3%[11.4 µM] | -14%[11.5 µM] | 19%[11.4 µM] | 6%[11.4 µM]
CN1CCN(C(=O)c2nc3ccc(Cl)cc3[nH]2)CC1 | . | . | 12% | 11% | 5%
N#CC1=C(N)SC2(CCCCC2)SC1c1ccccc1 (stereo not given) | 8% | 20µM* | -11% | 0% | 2%
CC(C)C(c1nnnn1C1CCCC1)N1CCc2ccccc21 (stereo not given) | 1% | -8% | 5% | ? | ?
O=c1c2c3nc4ccccc4nc3n(/N=C/c3cccs3)c2ncn1-c1ccccc1 | 5µM* | 25µM* | -15% | -20% | -17%
O=C(Nc1ccc(N2CCCC2)cc1)c1ccc(Br)o1 | ? | 3.2µM* | -14% | -11%[11.4 µM] | 1%[11.4 µM]
CN1C[C@H](c2ccccc2)C(O)([C@]2(c3ccccc3)CN(C)C[C@@H](c3ccccc3)C2=O)[C@H](c2ccccc2)C1 (stereo not given in full) | 10%[7.6 µM] | -1%[11.4 µM] | -1%[11.5 µM] | 5%[11.4 µM] | 0%[11.4 µM]
COc1ccc(C(=O)NCCCn2ccnc2)cc1 | -2% | -4% | -4% | 1.3µM* | ?
COc1ccc(C(=O)N2CCC[C@@]3(CCN(c4ncccn4)C3)C2)cc1 | 4% | -20% | -16% | 1% | 7%
Cc1c(C(=O)N2CCN(c3ccccn3)CC2)oc2ccccc12 | ? | 371% | -25% | 19% | 25%
Cc1ccc2[nH]c(-c3ccccc3)cc(=O)c2c1 | 1.6µM* | -12%[11.4 µM] | -6% | 22%[11.4 µM] | 21%[11.4 µM]
CCOc1ccccc1NC(=O)c1ccccc1NS(C)(=O)=O | -8% | -7% | -7% | 17% | 7%
CCC(CCC(C)C1CCC2C3CC=C4CC(OC(C)=O)CC[C@@]4(C)C3CC[C@@]12C)C(C)C (stereo not given in full) | . | . | -9% | . | .
O=C1OC(C2=CCCCC2)=NC12CC2 | . | . | 6%[11.5 µM] | 5%[11.4 µM] | 3%[11.4 µM]
CCN1C(=O)[C@H]2[C@@H]3[C@H](O)[C@H](O)CC(=O)[C@H]3CC[C@H]2C1=O | . | . | 7%[11.5 µM] | -4%[11.4 µM] | 1%[11.4 µM]
COC(=O)N1CCC[C@@]2(CCN(c3ccccn3)C2)C1 | 5% | 7% | -1% | ? | ?
O=c1c(-c2cc(F)cc(F)c2)nc2cncnc2n1C1CC1 | ? | -4% | 0% | ? | ?
COc1ccc(-c2cc(C(=O)N3CCCc4ccccc43)no2)cc1 | ? | 159% | 14% | 20µM* | ?
c1ccc(Nc2ncnc3ccc(-c4ccc5c(c4)OCO5)cc23)cc1 | ? | 78% | ? | ? | ?
